This is a sample that favours compounds with a hit; in the whole collection about 1.4% have one here.
GLS inh – blocks human kidney-isoform glutaminase activity. O94925. GLS enzymatic activity, qHTS titration. Potency, µM (top dose mostly 45.5 µM), for inactives: top-dose activity change, negative = inhibition, usual class: inhibitors. 0.21% of 410,000 active. AID 624170; further: potency means the concentration at half of the fitted maximal effect
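Read-out is an Amplex red fluorescence increase coupled through glutamate oxidase and HRP, measured before and after 30 min room-temperature incubation. hKGA is in 45 mM KH2PO4 (pH 8.2) with 0.02% Tween-20; glutamine added as 1mM solution.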
TrxR1 inh – blocks rat thioredoxin reductase 1; O89049; 1% of 390,000 active; recombinant rTrxR1, NADPH fluorescence consumption, selenite substrate; Potency, µM (highest dose often 114 µM), without a hit: top-dose activity change, negative = inhibition, usual class: inhibitors; further: potency means the concentration at half of the fitted maximal effect; nearly all actives have a fitted effect of over 65% in size
Target sequence (O89049 whole entry, looked up): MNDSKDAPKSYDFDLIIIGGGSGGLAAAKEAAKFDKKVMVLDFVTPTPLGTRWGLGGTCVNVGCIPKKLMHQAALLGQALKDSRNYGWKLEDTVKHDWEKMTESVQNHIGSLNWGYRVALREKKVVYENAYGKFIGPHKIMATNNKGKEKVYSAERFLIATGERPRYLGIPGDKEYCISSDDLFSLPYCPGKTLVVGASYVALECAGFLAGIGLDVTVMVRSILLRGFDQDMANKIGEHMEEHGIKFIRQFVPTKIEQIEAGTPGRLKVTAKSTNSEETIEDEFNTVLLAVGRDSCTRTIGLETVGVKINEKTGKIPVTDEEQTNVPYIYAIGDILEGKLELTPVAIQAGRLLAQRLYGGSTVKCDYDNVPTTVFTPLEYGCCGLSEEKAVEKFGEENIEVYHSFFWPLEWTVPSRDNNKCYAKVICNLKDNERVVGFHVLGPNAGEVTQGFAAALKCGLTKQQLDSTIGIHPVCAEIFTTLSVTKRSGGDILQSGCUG
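Rat TrxR1 (90 nM in the dispensed reagent) was pre-reduced with 400 uM NADPH for 5 min at room temperature, then incubated with compound for 15 min. After 400 uM selenite was added, NADPH fluorescence (Ex 340/Em 450 nm) was followed for 8 min.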
PKM2 activator – increases activity of human pyruvate kinase M2 | P14618 | purified PKM2, Kinase-Glo ATP luminescence, activation; response scale: 0% is enzyme alone, no compound | Potency, µM (highest dose often 57.5 µM), without a hit: at the top dose activation, most hits filed as activators | 0.34% of 260,000 active; further: potency means the concentration at half of the fitted maximal effect; nearly all actives have a fitted effect of over 55% in size
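Purified hPK-M2 (>95%) run at intermediate activity with 0.1 mM ADP and 0.5 mM PEP in 50 mM imidazole pH 7.2, KCl, MgCl2; 1 h room temperature. ATP formed read by Kinase-Glo luminescence; normalized to uninhibited and no-enzyme controls.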
TrxR1 substrate – rat thioredoxin reductase 1 substrate activity; O89049; purified TrxR1 substrate turnover, NADPH consumption readout; Potency, µM (titrated, usually from 114 µM), inactives show at the top dose activity change, negative = substrate turnover; 0.01% of 390,000 active; further: potency means the concentration at half of the fitted maximal effect; nearly all actives have a fitted effect of over 50% in size
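Rat TrxR1, dispensed at 90 nM, was prereduced with 400 uM NADPH (final) for 5 min at ~22 deg C, then incubated with compound 15 min before 400 uM selenite. A first-read NADPH fluorescence drop versus no-compound background flagged substrates.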
IDH1 R132H inh – human IDH1 R132H inhibition; IDH1-R132H enzyme, NADPH consumption, diaphorase/resazurin fluorescence; AID 602179; Potency, µM (doses to about 76.6 µM), for the others: top-dose activity change, negative = inhibition, hits mostly inhibitors; 0.093% of 390,000 active; O75874; further: potency means the concentration at half of the fitted maximal effect; nearly all actives have a fitted effect of over 65% in size
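IDH1-R132H (0.5 ug/mL) preincubated 30 min with compound, then NADPH (0.016 mM) and alpha-KG (2 mM) added; 80 min at RT, pH 7.5. Remaining NADPH coupled via diaphorase/resazurin to fluorescence (540/590 nm); concentration-response curves normalized to no-enzyme control.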
LDHA block – inhibitors of human lactate dehydrogenase A; purified LDHA, NADH/diaphorase-resazurin fluorescence; hits give low values; activity change, % (values are at about 110 or 230 µM); 0.15% of 480,000 active; AID 1347041; in the data active means activity change below about -30%; inconclusive means mostly about -25% to -30%;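 further: plate controls were DMSO wells for no effect and wells without enzyme for full effect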
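Human LDH5 at 2 nM final in Tris HCl pH 7.4 with 0.06 mM NADH and 0.2 mM pyruvate, reacted 5 minutes at room temperature. Remaining NADH coupled via diaphorase/resazurin; resorufin fluorescence read at 0 and 20 minutes, normalized to enzyme-free and DMSO wells.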
The depositor's hits bear a star; [ ] = dose if it differs, or a comment. Unless noted, the call rests on the fitted dose curve; in most records, active means well fitted curve in the direction sought with a large enough effect; inconclusive means small, poorly fitted or top-dose-only effect, or another doubt; inactive means no such curve, though single readings can be large; an effect the other way counts as inactive or inconclusive. Unless noted, on the % scale 0 is the no-effect control and ±100 the full control effect.

Screening C/C=C\C=C/C(=O)Nc1cccc(C2=NOC3(C2)C[C@H](C(N)=O)N(C(=O)c2ccc(OC)cc2)C3)c1 (stereo not given in full) returned GLS inh -17.8%, TrxR1 inh inconclusive, PKM2 activator 14.1µM*, TrxR1 substrate 9.0%[57.1 µM], IDH1 R132H inh -3.1% and LDHA block 4.2.
CC(OC(=O)c1cccc(S(=O)(=O)N2CCOCC2)c1)C(=O)c1c[nH]c2ccccc12 (stereo not given) was read as LDHA block -5.3.
For O=C(O)/C=C/C(=O)NNC(=O)c1cc(-c2ccccc2)n[nH]1 the results were GLS inh -14.1%, TrxR1 inh 6.31µM*, PKM2 activator -15.5%, TrxR1 substrate 10.3%, IDH1 R132H inh -0.6% and LDHA block 1.5.
For Cc1ccc(OCC(=O)Nc2ccc3oc(-c4ccccc4)nc3c2)c(C)c1 the results were LDHA block -1.3.
For Cc1cc(C)nc(SCc2cc(=O)c(OC(=O)c3ccc(S(=O)(=O)N(C)C)cc3)co2)n1 the results were GLS inh 8.9%, TrxR1 inh 50.1µM*, PKM2 activator 4.8%, TrxR1 substrate -2.3%, IDH1 R132H inh -0.4% and LDHA block 1.9.
CN(C)C(=O)COc1ccccc1-c1nc(-c2ccccc2)no1 was read as LDHA block -3.7.
CN(C)S(=O)(=O)c1ccc(C(=O)OCc2nnc(-c3ccccc3)o2)cc1 was read as GLS inh -4.1%, TrxR1 inh 11.5%, PKM2 activator -1.9%, TrxR1 substrate -3.2%, IDH1 R132H inh 13.1% and LDHA block -2.3.
For CC(=O)NN1C(=O)/C(=C/c2ccc(Br)o2)SC1=S the results were GLS inh inconclusive, TrxR1 inh 25.1µM*, PKM2 activator 8.1%, TrxR1 substrate -6.1%[57.1 µM], IDH1 R132H inh 8.8% and LDHA block 8.5.
`O=C(Nc1nccs1)NC1CC(=O)N(c2cccc(F)c2)C1` (stereo not given) gave LDHA block -0.8.
`Cc1cccc(NC(=S)N/C(=N/S(=O)(=O)c2ccccc2)c2ccccc2)c1` gave GLS inh 17.1%, TrxR1 inh 15.8µM*, PKM2 activator 5.9%, TrxR1 substrate 2.0%, IDH1 R132H inh -0.6% and LDHA block -5.6.
`Cc1ccc(C)c(-c2csc(-c3nc(-c4ccccc4)cs3)n2)c1` gave LDHA block 5.2.
For Cc1[nH]c2ccccc2c1C1c2ccccc2C(=O)N1CCc1ccccc1 (stereo not given) the results were LDHA block 3.5.
For CC(C)Oc1cccc(C(=O)NC(=S)Nc2cccnc2)c1 the results were GLS inh 14.9%, TrxR1 inh 22.4µM*, PKM2 activator 4.2%, TrxR1 substrate -0.5%, IDH1 R132H inh 1.8% and LDHA block -8.4.
COc1ccc2c(c1)c(=O)oc1cc(O)ccc12 was read as GLS inh 21.0%, TrxR1 inh 15.9%[57.1 µM], PKM2 activator -1.8%, TrxR1 substrate 7.0%[57.1 µM], IDH1 R132H inh -10.2% and LDHA block -8.2.
Screening Cc1ccc(S(=O)(=O)N2CCCN(S(=O)(=O)c3ccc4c(c3)OCCO4)CC2)cc1 returned GLS inh 2.9%, TrxR1 inh 12.0%, PKM2 activator 0.355µM*, TrxR1 substrate 2.5%[0.0914 µM], IDH1 R132H inh 2.6% and LDHA block 1.4.
`CC1CCN(c2ccc(NC(=S)NC(=O)c3ccc(-c4cccc([N+](=O)[O-])c4)o3)cc2)CC1` gave GLS inh 11.2%, TrxR1 inh 20µM*, PKM2 activator -0.8%, TrxR1 substrate -3.7%, IDH1 R132H inh -2.5% and LDHA block -8.8.
`Cc1ccc(S(=O)(=O)N2CCCN(C)CC2)cc1` gave GLS inh 8.1%, TrxR1 inh 28.2µM*, TrxR1 substrate 4.6%, IDH1 R132H inh -3.6% and LDHA block -0.4.
`O=C(N/N=C/c1ccccc1F)c1csc2ccccc12` gave LDHA block 0.0.
Screening COc1cc(/C=N/NC(=O)c2cccc(S(=O)(=O)N3CCCC3)c2)ccc1O returned GLS inh inconclusive, TrxR1 inh -11.8%, TrxR1 substrate -13.8%, IDH1 R132H inh 10.8% and LDHA block 0.4.
CCNC(=O)NC(=O)COC(=O)c1cc(-c2ccco2)nc2ccccc12 was read as LDHA block -5.5.
Screening O=C(COC(=O)c1ccc(NS(=O)(=O)c2cccs2)cc1O)NCc1ccccc1 returned GLS inh -7.0%, TrxR1 inh 2.5%[57.1 µM], PKM2 activator 22.4µM*, TrxR1 substrate -6.0%[57.1 µM], IDH1 R132H inh -1.0% and LDHA block -2.6.
For CCCCNC(N)=S the results were LDHA block -8.4.
For N=C1/C(=C/c2ccc(-c3cccc(C(=O)O)c3)o2)C(=O)N=C2SC=C(c3ccccc3)N12 the results were GLS inh 22.4µM*, TrxR1 inh inconclusive, PKM2 activator -4.3%, TrxR1 substrate -12.7%, IDH1 R132H inh 2.2% and LDHA block -1.0.
Screening Cc1cc2c(cc1C)N(C(=O)CCl)CCN2C(=O)CCl returned GLS inh -0.1%, TrxR1 inh 1.12µM*, TrxR1 substrate 1.8%[57.1 µM], IDH1 R132H inh -1.6% and LDHA block 3.0.
`CN1C(=O)Cc2cc(S(=O)(=O)NCc3cccs3)ccc21` gave GLS inh 5.7%, TrxR1 inh 40.2%, PKM2 activator inconclusive, TrxR1 substrate 9.1%[57.1 µM], IDH1 R132H inh 29.7% and LDHA block -8.7.
For COC(=O)C1=C(O)C2(C(=O)O)CC(C(=O)OC)=C(O)C(C(=O)O)(C1)C2 the results were GLS inh 11.2µM*, TrxR1 inh 16.3%[57.1 µM], PKM2 activator -4.2%, TrxR1 substrate 5.6%[57.1 µM], IDH1 R132H inh -1.1% and LDHA block -4.1.
`O=C(CCc1ncc(-c2ccccc2Cl)o1)NCc1ccncc1` gave LDHA block -7.9.
Screening C/C=C\C=C/C(=O)Nc1cccc(C2=NOC3(C2)C[C@H](C(N)=O)N(C(=O)CC)C3)c1 (stereo not given in full) returned GLS inh -28.3%, TrxR1 inh 14.1µM*, PKM2 activator 12.6µM*, TrxR1 substrate -3.2%[57.1 µM], IDH1 R132H inh -8.6% and LDHA block 1.3.
Cc1sc2nc(CSc3nnnn3C3CCCCC3)[nH]c(=O)c2c1C was read as LDHA block 0.7.
